Tb PGK inh: qHTS Assay to Find Inhibitors of Phosphoglycerate Kinase. actives 0.043% (n = 380,000). Phosphoglycerate kinase, glycosomal (Trypanosoma brucei brucei), P07378. Potency, µM (highest dose often 57.5 µM), for the others: at the top dose activity change, negative = inhibition, most hits filed as inhibitors. PGK/GAPDH coupled, Kinase-Glo luminescence, 60 min; further: potency means the concentration at half of the fitted maximal effect; nearly all actives have a fitted effect of over 60% in size
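Recombinant glycosomal PGK reaction used 1,3-bisphosphoglycerate generated in-well by GAPDH (100nM final) in 100mM TEA pH 7.6, 5mM MgCl2, 0.01% Tween-20. After 60 minutes at room temperature, ATP was read by Kinase-Glo Plus luminescence end-point.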
Tb PFK inh: qHTS Assay to Find Inhibitors of T. brucei phosphofructokinase; T. brucei PFK, ADP-Glo luminescence; Potency, µM (top dose mostly 57.5 µM), without a hit: top-dose activity, negative = inhibition, actives largely listed as inhibitors; actives 0.17% (n = 330,000);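 further: potency means the concentration at half of the fitted maximal effect; 0% = uninhibited 1x PFK enzyme wells and -100% = no-enzyme wells; nearly all actives have a fitted effect of over 60% in size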
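ADP-Glo luminescence quantified ADP after 45 min at room temperature, with 1.25 nM T. brucei PFK, 0.1 mM ATP and 0.5 mM fructose-6-phosphate in pH 8.0 TEA buffer. qHTS titrations up to 57 µM; curves classified by quality.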
FEN1 inh: qHTS Assay for the Inhibitors of Human Flap endonuclease 1 (FEN1); actives 0.35% (n = 390,000); AID 588795, 2011; Potency, µM (titrated, usually from 114 µM), for inactives: at the top dose activity change, negative = inhibition, hits mostly inhibitors; Recombinant FEN1 flap cleavage, fluorescence, 15 min; P39748; further: potency means the concentration at half of the fitted maximal effect; nearly all actives have a fitted effect of over 65% in size
Target sequence (P39748 whole entry, looked up): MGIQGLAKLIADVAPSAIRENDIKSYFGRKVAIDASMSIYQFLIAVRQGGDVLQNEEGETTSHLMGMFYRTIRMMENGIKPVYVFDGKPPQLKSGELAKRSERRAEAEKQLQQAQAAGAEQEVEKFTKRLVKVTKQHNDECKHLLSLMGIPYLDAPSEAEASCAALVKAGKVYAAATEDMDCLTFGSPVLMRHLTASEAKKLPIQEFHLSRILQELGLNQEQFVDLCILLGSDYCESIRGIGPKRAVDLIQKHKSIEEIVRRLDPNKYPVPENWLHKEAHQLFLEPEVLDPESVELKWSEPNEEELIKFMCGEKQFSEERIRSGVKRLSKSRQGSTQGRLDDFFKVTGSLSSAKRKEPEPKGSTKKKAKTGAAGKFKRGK
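FEN1 at 10 nM, compound pretreatment for 15 min (room temperature), 50 nM final substrate to initiate; endpoint reads at 0 and 15 min; DMSO-only plates used as vehicle background.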
TDP1 block: qHTS Assay for Inhibitors of Tyrosyl-DNA Phosphodiesterase (TDP1); Tyrosyl-DNA phosphodiesterase 1 (Homo sapiens), Q9NUW8; recombinant TDP1, AlphaScreen DNA substrate cleavage; Potency, µM (top dose mostly 130 µM), inactives show top-dose activity change, negative = inhibition, usual class: inhibitors; actives 0.28% (n = 350,000); further: potency means the concentration at half of the fitted maximal effect; nearly all actives have a fitted effect of over 40% in size
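Tdp1 1 nM final; 15 min RT w/ cpd; substrate 15 nM, 5 min; beads 10 ug/ml, 10 min; AlphaScreen read. Neg ctrl: no enzyme.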
WRN inhibitor: qHTS for Inhibitors of WRN Helicase | Bifunctional 3'-5' exonuclease/ATP-dependent helicase WRN (Homo sapiens), Q14191 | WRN helicase unwinding, fluorescent forked duplex, kinetic | Potency, µM (highest dose often 114 µM), inactives show at the top dose activity change, negative = inhibition, actives largely listed as inhibitors | actives 0.46% (n = 360,000); further: potency means the concentration at half of the fitted maximal effect; nearly all actives have a fitted effect of over 55% in size
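WRN at 20 nM final was preincubated with compound for 15 min at room temperature; reaction started with 100 nM forked duplex oligonucleotide carrying fluorophore and quencher plus 2 mM ATP (final). Unwinding followed kinetically by red fluorescence (ex 525/em 598 nm).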
PI5P4Ka inh: qHTS for Inhibitors of phosphatidylinositol 5-phosphate 4-kinase (PI5P4K) | PI5P4Kalpha enzyme, ADP-Glo luminescence, 60 min; stronger effect = lower value | max response, % | actives 1.2% (n = 330,000) | AID 652105, 2013; active means max response of -50% or lower; inconclusive means between -30% and -50%; inactive means -30% or higher; further: value at the top dose of about 77 µM
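Luminescence from ADP-Glo served as readout of PI5P4Kalpha activity in a qHTS format. Reaction: enzyme, substrate, compound, ATP at 5 microM final, 60 min at RT.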
ADP-Glo interf: qHTS for Inhibitors of PI5P4K: ADP-Glo counter assay; Potency, µM (doses to about 76.9 µM), without a hit: top-dose activity change, negative = inhibition, most hits filed as inhibitors; 1,100 tested, under 10 active; shares compounds with PI5P4Ka inh; ADP-Glo detection counter-screen, luciferase luminescence, no enzyme
* marks the source's active call; other numbers are inactive results; i = inactive; ? = inconclusive; nt = no result shown; [ ] = another dose, or the depositor's remark. Shown are actives, neighbours in structure and some others; about 1.5% of the full set was active somewhere. Unless noted, the call rests on the fitted dose curve; in most records, active means well fitted curve in the direction sought with a large enough effect; inconclusive means small, poorly fitted or top-dose-only effect, or another doubt; inactive means no such curve, though single readings can be large; an effect the other way counts as inactive or inconclusive. Unless noted, on the % scale 0 is the no-effect control and ±100 the full control effect.

SMILES	Tb PGK inh	Tb PFK inh	FEN1 inh	TDP1 block	WRN inhibitor	PI5P4Ka inh	ADP-Glo interf
Cc1ccc(Nc2nc(C)c3c(n2)CC(C)CC3=O)c(C)c1 (centres undefined)	-3%	-1%	0%	5%	-6%	3	3%
Cc1noc(C)c1NC(=O)Nc1ccc2c(c1)C(=O)N([C@H](C)CO)C[C@H](C)[C@@H](CN(C)S(=O)(=O)c1ccc(Cl)cc1)OCCCC[C@@H](C)O2	-2%	nt	nt	nt	11%	2	nt
COc1cc(OC)c(OC)cc1/C=c1\[nH]c(=O)/c(=C/c2cc(OC)c(OC)cc2OC)[nH]c1=O	nt	nt	-5%	nt	nt	nt	nt
COc1ccc(C2=Nc3ccccc3NC(=O)C2N(CCc2ccccc2)C(=O)c2cccs2)cc1 (centres undefined)	nt	nt	nt	nt	-5%	-4	nt
Cc1ccc(C)c(-n2c3nc(=O)[nH]c(=O)c-3cc3cc([N+](=O)[O-])ccc32)c1	-12%	?	?	-1%	79µM*	-65*	5%
CCOC(=O)C1(Cc2ccc(OC)cc2)CCN(C(=O)c2cc(C)on2)CC1	-1%	1%	3%	2%	1%	-9	nt
N#CC1=C(N)NC(SCc2ccc(Cl)cc2)=C(C#N)C12CCCCC2	6%	1%	-22%	5%	-6%[11.6 µM]	-2	nt
O=C1NC(c2cc(Cl)cc([N+](=O)[O-])c2O)Nc2ccccc21 (centres undefined)	i	-10%	-18%	9%	3%	-79*	6%
Cn1cccc1C(=O)OCc1nc2ccccc2c(=O)[nH]1	-6%	0%	-21%	-18%	-10%[11.6 µM]	-53*	-11%
O=C1OC(c2ccccc2)(c2ccccc2)N2CCN(C(=O)NCc3ccc(F)cc3)CC12 (centres undefined)	nt	nt	nt	0%	nt	nt	nt
Oc1ccc(CNc2ccccc2F)c2cccnc12	-4%	-2%	6%	8%	1%	?	-9%
Cc1cccc(NC(=O)CNC(=O)c2sc3ccccc3c2Cl)n1	3%	9%	2%	0%[0.505 µM]	-4%	-51*	-8%
O=C1c2ccccc2NC(c2ccccn2)N1c1ccccc1F (centres undefined)	-8%	1%	-2%	5%	8%	nt	nt
Cc1ccc(C#N)cc1	nt	nt	nt	8%	nt	nt	nt
N#Cc1c(NC(=O)CSc2ncccn2)oc(-c2ccccc2)c1-c1ccccc1	i	nt	-1%	nt	?	-58*	6%
N#Cc1ccccc1OCC(=O)NC(=O)NCc1ccco1	-6%	-7%	8%	nt	-11%[11.6 µM]	?	nt
O=S(=O)(Nc1ccc(-c2nc3cccnc3s2)cc1)c1ccc(Cl)s1	-7%	5%	2%	3%	0%	-62*	-5%
C=CCN(c1ccccc1)S(=O)(=O)c1cccc(C(=O)Nc2ccncc2)c1	-2%	-7%	-10%	nt	-25%	1	nt
COCCNC(=O)C1Cc2c(-c3ccc(NC(C)=O)cc3)ccnc2O1 (centres undefined)	nt	nt	nt	nt	0%	-66*	2%
CCc1nnc(NS(=O)(=O)c2ccc(NC(=S)NC(=O)/C=C/c3ccccc3)cc2)s1	-24%	-7%	1%	nt	?	?	nt
O=C(CSc1nc(-c2ccccc2)cc(=O)[nH]1)N1CCc2ccccc21	-5%	-2%	-7%	-1%	-28%	-50*	-5%
